BL2 CD40 inh: inhibitors of CD40-induced NF-kB signaling, primary screen, BL2 cells, luciferase reporter, single point. CD40L-induced, 4 h. inhibition, % at 10 µM. 83,000 tested, 0.94% active;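 active = mean inhibition of at least 50% with a set share of replicates also reaching that level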;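 also: 0% = neutral control wells and 100% = IKK inhibitor VII at 50 µM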
Starred values were filed as active, the others as inactive; + = active, no number; ! = a repeat was not active; [ ] = dose if it differs, or a comment. The entries come from a sample that favours hits as a whole.

SMILES	BL2 CD40 inh
CCN(CC)CC(C)(C)C(=O)/C=C/c1ccc(/C=C/C(=O)C(C)(C)CN(CC)CC)cc1	74.8*
N#C[C@@H]1[C@H](c2ccc(C#Cc3ccccc3F)cc2)[C@H](CO)N1C(=O)C1CC1	34.7[25 µM]
Cc1cc(C(=O)COC(=O)c2ccc3c(c2)OCO3)c(C)n1Cc1cccs1	-50.1
Cc1cc(C(=O)COC(=O)c2n[nH]c(=O)c3ccccc23)c(C)n1C(C)C	-35.9
O=C(Nc1ccc2c(c1)[C@@H]1C[C@H](CC(=O)N3CCOCC3)O[C@@H](CO)[C@@H]1O2)NC1CCCCC1	8.7
C(=C\c1ccc2ccccc2n1)/c1ccccc1	27.7
COc1ccc(NC(=O)Nc2ccc3c(c2)C(=O)N([C@@H](C)CO)C[C@H](C)[C@@H](CN(C)Cc2ccc(C(F)(F)F)cc2)OCCCC[C@@H](C)O3)cc1	12.5
CCS(=O)(=O)N1[C@H](CO)[C@@H](c2ccc(C#Cc3ccccc3F)cc2)[C@@H]1C#N	64.8*[25 µM]
COc1cc2c3nnc(-c4ccccc4)c-3cn(Cc3ccc(F)cc3)c2cc1OC	54.7*
CC(=O)Nc1ccc2c(c1)CC(=O)N(C)C[C@H](C)[C@H](CN(C)C(=O)OC(C)(C)C)O2	5.5
CC(=NNC(=S)N1CC2CCC(CC2)C1)c1ccccn1	-16.7
CC(=O)N(C)C[C@H]1Oc2c(N)cccc2C(=O)N(C)C[C@@H]1C	0.8
CC(C)CC#Cc1ccc([C@H]2[C@@H](CO)N3C(=O)CN(C(=O)NC4CCCC4)C[C@H]23)cc1	1.8
COc1ccc2c3c(n(C)c2c1)[C@H](CO)N(S(C)(=O)=O)CC31CCN(C(=O)Nc2cccc(F)c2)CC1	5.3[25 µM]
CC(C)NC(=O)Nc1ccc2c(c1)C(=O)N(C)C[C@@H](C)[C@H](CN(C)C)O2	-2.3
Cc1noc(C)c1S(=O)(=O)N(C)C[C@@H]1OCc2ccccc2-c2c(n(C)c3ccccc23)C(=O)N([C@H](C)CO)C[C@H]1C	44.5[25 µM]
N#Cc1cccc(-c2ccc([C@@H]3[C@@H]4CN(S(=O)(=O)c5ccc(-c6ccccc6)cc5)C[C@H]3N4)cc2)c1	60.8*
O=C(C[C@H]1C[C@H]2c3cc(NC(=O)Cc4ccncc4)ccc3O[C@H]2[C@H](CO)O1)NCc1cc(F)ccc1F	-7.7[25 µM]
CC(C)NC(=O)N1[C@H](CO)[C@H](c2ccccc2-c2ccc(F)cc2)[C@@H]1C#N	5.8[25 µM]
COc1ccc(S(=O)(=O)N(C)C[C@H]2Oc3ccc(NC(=O)Nc4ccc(C(F)(F)F)cc4)cc3C(=O)N([C@@H](C)CO)C[C@@H]2C)cc1	73.8*[25 µM]
CO[C@@H]1CN(C)C(=O)c2cc(NC(=O)C3CC3)ccc2OC[C@H](C)N(CC2CCCC2)C[C@@H]1C	-5.8
C[C@@H]1CN([C@H](C)CO)C(=O)c2ccccc2-c2ccccc2CO[C@@H]1CN(C)S(=O)(=O)Cc1ccccc1	0.9[25 µM]
C[C@@H]1CN(C)C(=O)c2cc(N(C)C)ccc2O[C@@H]1CN(C)S(C)(=O)=O	8.2
COc1cccc(C#Cc2ccc3c(c2)[C@@H]2[C@@H](CCN2S(=O)(=O)c2ccc(C)cc2)[C@H](CO)N3)c1	7.4[25 µM]
CN1CCN(C(=O)C[C@H]2CC[C@@H]3[C@@H](COc4ccc(NC(=O)C5CCCC5)cc4C(=O)N3C)O2)CC1	5.2
SMILES	BL2 CD40 inh
CCN(Cc1ccccc1)S(=O)(=O)c1ccc(C(=O)N(CCCN(C)C)c2nc3cc(OC)ccc3s2)cc1	51.9*
CC(C)CC(=O)Nc1ncc([N+](=O)[O-])s1	3.9
O=C1CCN(Cc2ccc(Cl)cc2Cl)C(=O)N1	5.9
CN1C(=O)c2cc(NC(=O)C3CC3)ccc2OC[C@@H]2O[C@@H](CC(=O)NCc3ccccc3F)CC[C@@H]21	-6.6
C[C@H](CO)N1C[C@H](C)[C@@H](CN(C)C(=O)c2ccc(F)cc2)OCc2ccccc2-c2ccccc2C1=O	-9.5[25 µM]
CN1C(=O)c2cc(NC(=O)C3CCCCC3)ccc2OC[C@@H]2O[C@H](CC(=O)NC3CCCC3)CC[C@H]21	-58.3
C[C@H]1CN([C@@H](C)CO)C(=O)c2cc(NC(=O)Nc3ccc(C(F)(F)F)cc3)ccc2O[C@H]1CN(C)S(=O)(=O)c1ccc(Cl)cc1	12.2
N#C[C@H]1N[C@@H](CO)[C@@H]1c1ccc(C#Cc2ccccc2F)cc1	+[25 µM]
CCC(=O)N1[C@@H](CO)[C@@H](c2ccc(-c3ccccc3)cc2)[C@@H]1CN(C)C(C)=O	4.3
CS(=O)(=O)N1[C@@H](C#N)[C@H](c2ccc(C#CC3CCCC3)cc2)[C@@H]1CO	-13.9[25 µM]
COc1ccc2c3c(n(C)c2c1)[C@@H](CO)N(C)CC31CCN(C(=O)c2cccnc2)CC1	-6.7[25 µM]
C[C@@H]1CN([C@@H](C)CO)C(=O)c2cccc(NC(=O)Nc3ccc(F)cc3)c2O[C@H]1CN(C)S(=O)(=O)c1ccc(Cl)cc1	-8.6[25 µM]
Cc1cccc(-c2ccc([C@@H]3[C@@H](CO)N4CCCCN(S(=O)(=O)c5ccccc5F)C[C@H]34)cc2)c1	71.1*[25 µM]
COc1ccc(CCNC(=O)c2cccc(S(=O)(=O)N3CCCC3)c2)cc1	5.4
Cc1cc(C(=O)COC(=O)c2cccn2C)c(C)n1Cc1ccco1	57.4*
O=C(CN1CCOCC1)N1CC2(C1)[C@H](c1ccccc1)[C@H](CO)N2Cc1cccc(F)c1	4.7[25 µM]
O=C(CCNC(=O)c1ccccc1Cl)Nc1nc2ccccc2[nH]1	-11.1
CCc1nnc(NC(=O)C2Cc3ccccc3CN2S(=O)(=O)CC)s1 (stereo not given)	-19.8
O=C(NC(=O)c1ccccc1)Nc1ccccn1	108.1*
C[C@@H]1CN([C@H](C)CO)C(=O)c2c(c3ccccc3n2C)-c2ccccc2CO[C@H]1CN(C)C(=O)Nc1cccc(Cl)c1Cl	54.1*[25 µM]
Cc1ccc(OC(=O)CCC(=O)Oc2ccc(C)cc2C)c(C)c1	-0.3
O=C(Cc1ccccn1)N1CC(=O)N2[C@H](C1)[C@H](c1ccc(C#CC3CCCC3)cc1)[C@@H]2CO	1.3
CC(=O)N1[C@@H]2CN(CC3CC3)C[C@H]1C2c1ccc(Br)cc1 (stereo not given in full)	0.4
O=C(O)CC/C=C/CC1COC(c2ccccc2Cl)OC1c1ccccc1O (stereo not given)	-17.7[25 µM]
Cc1ccccc1S(=O)(=O)N1C[C@@H]2N[C@H](C1)C2c1ccc(-c2cccc(C#N)c2)cc1 (stereo not given in full)	53.6*![25 µM]
SMILES	BL2 CD40 inh
O=C(CN1CCOCC1)N[C@H]1CC[C@H](CCn2cc(C3CCCC3)nn2)O[C@@H]1CO	5.4
CCOC(=O)c1c(-c2ccc(C)o2)csc1NC(=O)CN1CCOCC1	-1.2
C[C@H]1CN([C@@H](C)CO)C(=O)c2cc(N(C)C)ccc2O[C@@H]1CN(C)S(=O)(=O)c1cn(C)cn1	-3.3[25 µM]
O=C(c1ccncc1)N1CC[C@@H]2[C@@H](CO)Nc3ccc(-c4ccc(F)cc4)cc3[C@@H]21	+[25 µM]
Cc1cccc[n+]1CCCCCCCCCC[n+]1ccccc1C	9.1
COc1ccc(-c2ccc3n(c2=O)C[C@H]2[C@H](CO)[C@@H](C(=O)N(C)C)[C@@H]3N2C(=O)c2cnccn2)cc1	5.0[25 µM]
CCOC(=O)N1CCN(Cc2ccc(O)c3ncccc23)CC1	65.2*
COc1ccccc1CN(C)C[C@H]1OCc2ccccc2-c2ccccc2C(=O)N([C@@H](C)CO)C[C@H]1C	-7.9[25 µM]
CCCC(C)Sc1nc2c([nH]1)c(=S)n(C)c(=O)n2C (stereo not given)	93.3*
CCC(=O)N[C@@H]1C=C[C@@H](CC(=O)NCCN2CCCCC2)O[C@@H]1CO	-6.5
C[C@@H]1CN([C@H](C)CO)C(=O)c2cc(C#CC3(O)CCCC3)cnc2O[C@H]1CN(C)S(=O)(=O)c1ccccc1	-19.6[25 µM]
CN1C[C@@H]2[C@H](c3ccccc31)[C@H](CO)N2Cc1ccccc1F	-7.6[25 µM]
CCCN1[C@@H]2c3ccc(-c4ccc(F)cc4)c(=O)n3C[C@H]1[C@H](CO)[C@H]2C(=O)NCC1CC1	2.5[25 µM]
Cc1ccc(S(=O)(=O)CC#CCOC(=O)c2ccc([N+](=O)[O-])cc2)cc1	88.6*
CCS(=O)(=O)N1CCCCN2[C@H](CO)[C@H](c3ccc(-c4ccccc4F)cc3)[C@@H]2C1	0.3[25 µM]
Cc1cc(C)nc(NNS(=O)(=O)c2ccc(Cl)cc2)n1	2.7
CN(C)c1ccc(C=c2c3cc([N+](=O)[O-])ccc3n3c2cc(-c2ccccc2)[n+]3C)cc1	90.6*
CC(=O)N1[C@H](CN(CC(C)C)C(=O)c2ccccn2)[C@H](c2ccccc2)[C@@H]1CO	-1.7[25 µM]
CC(C)NC(=O)Nc1ccc2c(c1)CC(=O)N(C)C[C@@H](C)[C@H](CN(C)C(=O)OC(C)(C)C)O2	-0.1
N#C[C@@H]1[C@@H](c2ccc(C#Cc3cccnc3)cc2)[C@@H](CO)N1C(=O)NC1CCCC1	4.5
COC(=O)C(CCCN=C(N)N)NC(=O)CCCc1c(-c2ccccc2)[nH]c2c(F)cc(F)cc12 (stereo not given)	8.9[25 µM]
CC(NCCc1ccc(O)cc1)C(O)c1ccc(O)cc1 (stereo not given)	-0.6
O=C(N1CCN(CCO)CC1)N1c2ccccc2CCc2ccccc21	3.1
CCN(CC)CCCNS(=O)(=O)c1ccc(OC)cc1	3.3
C[C@H](CO)N1C[C@H](C)[C@@H](CN(C)C(=O)c2ccc(F)cc2)OCc2ccccc2-c2c(n(C)c3ccccc23)C1=O	2.0
